# Mtb betalactam: beta-lactam sensitization of Mtb H37Rv, H37Rv; M. tuberculosis H37Rv growth with meropenem, percent inhibition; inhibition, % at 25 µM; 330,000 tested, 0.27% active; call rule not given here;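 also: growth measured after seven days incubation then overnight dye step; 0% = bacteria only wells and 100% = bacteria with antibiotic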
# RecA intein inh: Mtb RecA intein splicing inhibitors, primary screen, biochemical, fluorescence, HTS; Protein RecA (Mycobacterium tuberculosis (strain ATCC 25618 / H37Rv)), P9WHJ3; cell-free RecA intein splicing; inhibition, % (test concentration not listed); 290,000 tested, 0.75% active; in the data active = inhibition above about 30%; inconclusive = no clear call, values can overlap the other calls;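 also: 0% = vehicle wells and 100% = reference inhibitor control wells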
# Target sequence (P9WHJ3 whole entry, looked up): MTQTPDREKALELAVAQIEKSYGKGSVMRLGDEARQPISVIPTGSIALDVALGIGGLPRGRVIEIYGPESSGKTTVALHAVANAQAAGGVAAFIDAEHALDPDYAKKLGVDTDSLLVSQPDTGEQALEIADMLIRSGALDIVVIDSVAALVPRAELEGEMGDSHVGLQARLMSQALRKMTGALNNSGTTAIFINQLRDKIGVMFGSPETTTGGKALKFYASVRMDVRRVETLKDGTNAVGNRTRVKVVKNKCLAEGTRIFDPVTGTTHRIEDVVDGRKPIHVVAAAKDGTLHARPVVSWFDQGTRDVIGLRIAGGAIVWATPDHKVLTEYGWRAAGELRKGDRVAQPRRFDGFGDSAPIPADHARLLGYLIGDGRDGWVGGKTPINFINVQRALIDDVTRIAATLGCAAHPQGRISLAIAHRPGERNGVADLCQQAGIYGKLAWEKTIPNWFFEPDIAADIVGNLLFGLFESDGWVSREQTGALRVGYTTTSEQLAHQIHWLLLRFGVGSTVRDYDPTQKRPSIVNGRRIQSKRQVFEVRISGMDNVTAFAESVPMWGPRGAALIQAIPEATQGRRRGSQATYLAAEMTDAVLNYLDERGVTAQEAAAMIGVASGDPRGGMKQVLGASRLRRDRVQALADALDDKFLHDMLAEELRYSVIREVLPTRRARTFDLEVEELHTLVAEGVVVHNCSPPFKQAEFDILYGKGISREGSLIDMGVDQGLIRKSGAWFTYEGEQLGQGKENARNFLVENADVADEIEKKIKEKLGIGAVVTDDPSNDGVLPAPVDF
# Mtb UGM inh: M. tuberculosis UGM enzyme inhibitors, primary screen, biochemical, fluorescence polarization, single point. UDP-galactopyranose mutase (Mycobacterium tuberculosis (strain ATCC 25618 / H37Rv)), …. purified UGM, fluorescence polarization probe displacement. inhibition, % at 10 µM. 320,000 tested, 0.06% active; in the data active = inhibition above about 10%, passing the limit was not always enough; inconclusive = no clear call, values can overlap the other calls
# Mtb FBA inh: Mtb FBA enzyme inhibitors, primary screen, biochemical, fluorescence, strain H37Rv; 360,000 tested, 2.3% active; AID 588726, 2011; purified M. tuberculosis FBA, fluorescence read-out; inhibition, % at 1 µM; Fructose-bisphosphate aldolase (Mycobacterium tuberculosis (strain ATCC 25618 / H37Rv)), …; in the data active = inhibition above about 27%;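 also: 0% = vehicle and 100% = reference inhibitor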
# GDH-TPI counter: GDH-TPI coupling enzyme inhibitors, primary screen, artefact control for M. tuberculosis FBA inhibitor project, biochemical, absorbance, full deck; GDH-TPI coupled enzyme counterscreen, NADH absorbance; inhibition, % at 4.8 µM; 360,000 tested, 1.2% active; in the data active = inhibition above about 30%;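 also: 0% = DMSO wells and 100% = wells lacking the enzyme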
# Rv3671c protease: Rv3671c serine protease inhibitors, primary screen, biochemical, fluorescence polarization, M. tuberculosis H37Rv. P9WHR9. inhibition, % at 5.96 µM. 320,000 tested, 0.048% active; in the data active = inhibition above about 38%;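 also: extracellular domain of Rv3671c used as enzyme; 0% = enzyme with DMSO and 100% = no enzyme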
# Numbers without * were called inactive; i = inactive; ? = inconclusive; nt = no result shown; + = active, no number. An excerpt weighted towards active compounds, which were near 4% of everything screened.
SMILES,Mtb betalactam,RecA intein inh,Mtb UGM inh,Mtb FBA inh,GDH-TPI counter,Rv3671c protease
CCOC(=O)C1=C(C)NC(SC(C)=O)=NC1c1ccc(OC(C)=O)c(OC)c1 (stereo unspecified),-5,3,1,4,36*,-2
Cc1cc(CN2CCCC(C(=O)Nc3ccc(-c4nc5ccccc5[nH]4)cc3)C2)n[nH]1 (stereo unspecified),-1,-1,4,6,12,-3
Cc1ccc(CNC(=O)c2ccc(OCC(C)C)cc2)n1C,-4,6,-2,2,8,nt
CCOC(=O)N1CCC(NC(=O)c2ccc3c(c2)N(CC)CCS3)CC1,-4,0,0,73*,2,-9
Cc1[nH]c2ccccc2c1/C=N/NC(=S)NC(C)C,-2,-1,1,-4,38*,18
CSc1ccc(/C=N/Nc2nc(C)cc(C)n2)cc1,-3,-2,1,-6,33*,8
Cc1ccc(-c2n[nH]c(=S)n2/N=C/c2ccc(C(=O)O)cc2)cc1,3,-2,-1,-1,3,-4
Cc1ccc(C(=O)OCC(=O)NCc2ccc3c(c2)OCO3)o1,-4,nt,2,0,0,-1
CCOc1ccc(N=C2NC(=O)CS2)cc1,6,-1,0,0,5,9
Cc1cc(OCC(=O)N[C@H](C(=O)O)c2ccccc2)c2c3c(c(=O)oc2c1)CCC3,-7,nt,-3,114*,4,-4
COCCn1c(SCC(=O)N2CCC(C)CC2)nc2c(c1=O)SCC2,-4,0,-3,0,10,4
O=C(Cc1ccccc1)Nc1ccc2oc(-c3cccnc3)nc2c1,37,2,-1,112*,4,-3
CCN(CC(=O)Nc1ccc(NC(C)=O)cc1)C(=O)CCCOc1ccc(C(C)(C)C)cc1,-8,-1,6,1,4,-4
COc1ccc(S(=O)(=O)CC(=O)c2cc3cccc(C)c3oc2=O)cc1,7,2,0,1,8,-2
C=CCn1c(N)c(C(=O)NCCC2=CCCCC2)sc1=S,14,13,1,2,35*,-4
O=C(COc1ccccc1F)c1ccc(O)cc1O,-16,0,2,-2,50*,-13
CC1CN(CC(O)COc2ccc(C#N)cc2)CCN1CC(O)COc1ccc(C#N)cc1 (stereo unspecified),-3,-1,1,-2,5,-2
O=C(Nc1cccc(C(=O)O)c1)/C(=C\c1ccccc1)NC(=O)c1ccccc1,8,2,0,-2,1,4
O=C(O)COc1c(-c2ccccc2)oc2ccccc2c1=O,10,-4,-1,2,10,3
N=c1oc2cc(O)ccc2cc1C(=O)Nc1ccccn1,0,nt,4,nt,nt,4
O=C(NCc1ccco1)c1nc2nc(-c3cccs3)cc(C(F)(F)F)n2n1,-10,-6,4,+,28,2
Cn1nc(-c2ccccc2)c2ncc(C(F)(F)F)cc21,-10,1,-6,28*,6,-6
CC(=O)C1=CCC(c2ccccc2)N(S(=O)(=O)c2ccc(Cl)cc2)C1 (stereo unspecified),nt,nt,nt,3,nt,nt
COc1cc(/C=C2/C(=O)ON=C2c2ccccc2)ccc1O,8,-1,3,-1,37*,-8
CN(C)c1ccc(/C=N/NC(=O)c2ccc3c(c2)OCO3)cc1,-2,-38,2,5,42*,nt
SMILES,Mtb betalactam,RecA intein inh,Mtb UGM inh,Mtb FBA inh,GDH-TPI counter,Rv3671c protease
CN1CC(C(=O)O)Cc2c1ccc1ccccc21 (stereo unspecified),2,-58,1,102*,6,-21
COc1ccc(Cl)cc1NC(=O)CCn1cnc2ccccc2c1=O,-1,2,1,49*,-4,3
CCOC(=O)c1cc(C#N)c(SC(C)C(=O)NC2CCCCC2)nc1C (stereo unspecified),-4,nt,0,-1,3,3
CC(=O)Nc1cc(-c2ccc(F)cc2)cn2c(-c3ccc(F)cc3)cnc12,nt,nt,nt,6,4,nt
Oc1cccc(C=NNc2ccccn2)c1,nt,nt,nt,-2,14,nt
Cc1cnc(C(=O)OCC(=O)C23CC4CC(CC(C4)C2)C3)cn1,-11,-1,5,-1,11,1
Cc1cc(=O)c2c(N(C)C)cccc2[nH]1,nt,nt,nt,+,15,nt
COc1ccc(OC)c(NC(=O)CCCCCn2nnc3ccccc3c2=O)c1,-2,0,0,-2,5,11
Cn1c(NC(=O)/C=C/c2ccccc2)cc(=O)n(C)c1=O,7,-1,-1,-1,62*,2
CCOC(=O)CSc1nc2sc3c(c2c(=O)n1C1CCCCC1)CCN(C)C3,64,34*,1,20,39*,-1
COCCCN1C(=O)C(=O)/C(=C(/O)c2ccc(S(=O)(=O)N3CCOCC3)cc2)C1c1cccc(Cl)c1 (stereo unspecified),3,3,2,-1,26,3
CN(CCO)c1nc(N)c(C#N)c(CC#N)c1C#N,-1,nt,2,1,34*,-10
C=CCn1c(SCC(=O)NCC2CCCO2)nc2c([nH]c3ccccc32)c1=O (stereo unspecified),1,-2,1,5,1,-9
COc1cc2c(cc1OC)-c1cc(Nc3ccccc3C)nc(=O)n1CC2,-3,0,1,0,23,3
COCc1nnc(NC(=O)c2ccc(S(=O)(=O)N3CCCc4ccccc43)cc2)o1,6,0,1,-1,5,-3
CCOc1ccc(C(=O)c2cc3ccc(O)cc3oc2=O)cc1,2,-2,2,-4,5,4
CCCCc1ccc(/C=C2\C(=O)c3ccccc3C(O)=C2C(=O)OCC)cc1,6,35*,1,nt,nt,-82
CCOc1ccc(NC(=O)c2cccc(-n3cccc3)c2)cc1S(=O)(=O)N1CCOCC1,0,nt,0,-1,0,-10
COc1cc(/C=C2/SC(=O)NC2=O)ccc1OCc1ccccc1,25,2,-2,-1,43*,2
CC(C)OC(=O)CC(=O)c1sc2nc3c(cc2c1N)CN(C)CC3,0,-24,16*,nt,nt,-2
CC(=O)Nc1ccccc1NC(=O)C/C(C)=N/NC(=O)c1ccc([N+](=O)[O-])c(Cl)c1,-2,-2,0,1,6,-3
